The record followed here is PubChem BioAssay (NCATS).

Assay [1] is described as follows: P-glycoprotein substrates identified in KB-8-5-11 adenocarcinoma cell line, qHTS therapeutic library screen (AID 1346987). In a few lines:
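KB-8-5-11: colchicine-selected sub-line of KB-3-1 over-expressing P-gp; assay medium lacked colchicine. 72 h drug exposure at 37 degree C, CellTiter-Glo.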
Background: qHTS replaces the single test concentration by a dilution series.

The target of assay [2] is Glutathione peroxidase 1 (Homo sapiens) (UniProt P07203). The assay can be described thus: Primary qHTS Assay for Inhibitors of Recombinant Selenoprotein Glutathione Peroxidase 1 (GPX1) (AID 1845191). In a few lines: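 10 nM GPX1 + cpd, 30 min RT; start w/ 1 mM GSH, 0.5 mM cumene hydroperoxide, 0.5 mM NADPH, 100 nM GR, 0.01% BSA; buffer 50 mM Tris-HCl pH 7.5, 2 mM EDTA, 150 mM NaCl; Fl 340/450, 0 & 15 min.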

Molecules are shown by their SMILES. Results filed as inconclusive are left out. A call without a number means that no potency is given here. Unmarked numbers belong to inactive results. The source made the active and inactive calls. Calls come from the whole dose curve; as a rule, active = well fitted inhibition curve with a large enough effect; inconclusive = small, poorly fitted or top-dose-only effect; inactive = flat fitted curve, though single readings scatter.
Note: nearly all actives have a fitted effect of over 65% in size.

Glutathione peroxidase 1 (Homo sapiens), sequence (P07203 whole entry, looked up): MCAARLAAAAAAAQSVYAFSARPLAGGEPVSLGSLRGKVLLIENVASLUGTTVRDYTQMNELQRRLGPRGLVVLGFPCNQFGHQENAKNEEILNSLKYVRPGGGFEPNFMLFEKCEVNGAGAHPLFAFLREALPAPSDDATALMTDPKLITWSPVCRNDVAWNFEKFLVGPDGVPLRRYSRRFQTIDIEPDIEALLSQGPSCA

On to `O=C1NCCCc2c1oc1ccc(O)cc21`, for which the Potency entry in assay [1] and in assay [2] was “inactive” each time.
